Assay outcomes (PubChem)
This is a sample that favours compounds with a hit; in the whole collection about 2.9% have one here.
B2AR arrestin: qHTS assay of beta-arrestin-biased ligands of beta2-adrenergic receptor | beta-arrestin recruitment to beta2AR, cell-based reporter | 330,000 tested, 0.02% active | Potency, µM (highest dose often 46.1 µM), inactives show at the highest dose activation, hits mostly activators | AID 492947, 2010 | Beta-2 adrenergic receptor (Homo sapiens), P07550; active = well fitted activation curve with a large enough effect; inconclusive = small, poorly fitted or top-dose-only effect;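 note: potency is the fitted concentration of half-maximal effect; 0% = DMSO controls and full agonism = EC100 isoproterenol or metaproterenol; nearly all actives have a fitted effect of over 65% in size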
TSHR antag: Antagonists of the Thyroid Stimulating Hormone Receptor: HTS campaign; AID 504810, 2011; Thyrotropin receptor (Homo sapiens), P16473; 330,000 tested, 0.2% active; TSHR-expressing cells, TSH-stimulated cAMP HTRF, 2 h; active compounds read low; activity change, negative = inhibition, % at 11.5 µM;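 active = activity change below a set negative limit, meaning inhibition stronger than a set level, cut at about -70% in these data; inconclusive = activity change between two set negative limits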; note: % is set by controls: 0 for no effect and ±100 for the full control effect
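Freshly harvested TSHR cells receive pin-tooled compound, then EC80 TSH at 4nM final. After 2 hours at 37 deg C, antibody in lysis buffer and cAMP-d2 are added; 30 minutes at ambient temperature precede the HTRF read.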
D3 ag: qHTS of D3 Dopamine Receptor Agonist: qHTS; D(3) dopamine receptor (Homo sapiens), P35462; D3R DiscoveRx beta-arrestin cells, luminescence, 90 min; max activation, %; 410,000 tested, 0.58% active; AID 652048, 2013; in the data active = max activation above about 30%; note: 0% is about no effect
Target sequence (P35462 whole entry, looked up): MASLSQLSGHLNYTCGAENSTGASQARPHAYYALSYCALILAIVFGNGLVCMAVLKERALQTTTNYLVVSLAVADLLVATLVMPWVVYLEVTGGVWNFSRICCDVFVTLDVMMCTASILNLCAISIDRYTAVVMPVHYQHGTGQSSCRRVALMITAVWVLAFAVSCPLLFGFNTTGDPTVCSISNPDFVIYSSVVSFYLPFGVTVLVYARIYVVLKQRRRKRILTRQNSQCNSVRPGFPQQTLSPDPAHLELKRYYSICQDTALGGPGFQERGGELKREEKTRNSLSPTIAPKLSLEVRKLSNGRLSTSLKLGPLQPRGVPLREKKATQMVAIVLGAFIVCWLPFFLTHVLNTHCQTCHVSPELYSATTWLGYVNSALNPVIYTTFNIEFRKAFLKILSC
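Agonist-mode cell screen: cells plated at 1500/well and incubated overnight at 37 °C, then exposed to library compounds for 90 min at 37 °C. Detection reagent was added for 30–60 min at room temperature, and luminescence was read.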
D3 antag: qHTS of D3 Dopamine Receptor Antagonist: qHTS; max response, negative = inhibition, %; D(3) dopamine receptor (Homo sapiens), P35462; D3R cells, DiscoveRx beta-arrestin luminescence, antagonist mode; active compounds read low; 360,000 tested, 2.5% active; AID 652054, 2013; in the data active = max response below about -50%; inconclusive = no clear call, values can overlap the other calls; note: % is set by controls: 0 for no effect and ±100 for the full control effect
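Cells plated overnight at 1500 cells/well, then exposed to library compounds with dopamine controls for 90 minutes at 37 degrees C. DiscoveRx reagent added for 30–60 minutes at room temperature; luminescence read, quantitative HTS format.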
* marks the source's active call; other numbers are inactive results; ? = inconclusive; . = no result shown.

SMILES	B2AR arrestin	TSHR antag	D3 ag	D3 antag
COc1ccc(C(C[N+](=O)[O-])c2c(-c3ccccc3)cc3ccccn23)cc1OC (centres undefined)	.	.	-7.1	?
O=C(NCCN1CCC(n2c(=O)[nH]c3ccccc32)CC1)c1ccc(F)cc1	.	.	-17.1	-79.2*
O=C(Cn1c(=O)n(-c2ccccc2Cl)c(=O)c2sc3ccccc3c21)NC1CCCC1	.	.	7.7	.
COc1ccc(C(C)C)cc1-c1cncc(NC(C)=O)n1	.	.	5.4	4.2
Cc1cc(Nc2cccc(C(F)(F)F)c2)nc2ccc(NC(=O)c3cncc(Br)c3)cc12	.	.	-0.8	.
CCOC(=O)C1=CCN(S(=O)(=O)c2ccccc2Cl)C1c1cccc(F)c1 (centres undefined)	.	.	8.2	9.1
Cc1cccc(CNS(=O)(=O)c2csc(C(N)=O)c2)c1	0.1%	-70.2*	1.0	-3.9
C/C=C/CSc1nc2c(c(=O)[nH]c(=O)n2C)n1CCC	-0.3%	9.0	6.3	20.4
COc1ccc(-c2cn3nc(N4CCCC(C(=O)NCc5ccccc5C)C4)sc3n2)cc1 (centres undefined)	.	.	2.9	.
Oc1ccccc1C=NCc1ccccc1	.	.	-6.1	.
C=CCc1ccc(OCC(O)CN2CCN(c3ccccc3OC)CC2)c(OC)c1 (centres undefined)	0.4%	15.3	-9.3	-103.0*
COc1cc(OC)cc(-c2c(-c3ccc(F)cc3)c3cc(-c4ccc5[nH]ccc5c4)ccc3n2C)c1	0.2%	16.2	-6.8	0.0
O=C(Nc1cc(Cl)cc(Cl)c1)N1CCCN(Cc2ccccc2)CC1	-0.8%	5.8	-31.5	-79.7*
CNC(=S)NC1CC2CCCC(C1)N2Cc1ccco1 (centres undefined)	0.1%	12.0	-29.7	-10.2
COc1ccc(NC(=O)CN2CCC(C(=O)c3ccc(C)cc3)CC2)c(OC)c1	-0.2%	-1.5	-19.0	-71.0*
O=[N+]([O-])c1ccccc1OCCCNCc1ccccc1	0.2%	6.2	-12.3	-63.3*
CCCCN(CC)CCCNC(=O)CCN1N=C(c2ccc(OC)cc2)CCC1=O	.	.	2.0	.
Cc1ccc(C)c(-n2sc3ccc(F)cc3c2=O)c1	-0.8%	-29.3	-1.2	-80.6*
Cc1ccc(C(C(=O)NC(C)(C)C)N(CC2CCCO2)C(=O)CCC(=O)Nc2ccccn2)cc1 (centres undefined)	-0.4%	-1.7	48.0*	5.8
O=C(Cn1c2[n+](c3ccc(C(F)(F)F)cc31)CCCCC2)c1ccc2c(c1)OCCO2	0.0%	-1.4	-3.2	?
Cc1cc(Br)cn2c(Cc3cccc(Cl)c3)c(-c3ccco3)nc12	.	.	-9.6	-63.3*
Cc1cc(C(F)F)n2nc(C(=O)Nc3ccccc3F)nc2n1	-0.1%	-5.1	2.2	1.7
O=C(Nc1ccc(S(=O)(=O)Nc2nccs2)cc1)c1cc(-c2ccccn2)nc2ccccc12	0.3%	0.6	-2.6	?
CC1(Cc2ccccc2Cl)C(=O)Nc2c(Cl)cccc21 (centres undefined)	.	.	-15.2	0.0
Cc1cc2c(n1-c1ccc(C(=O)NCCc3ccc(Cl)cc3)cc1)CCCC2	.	.	-10.2	.
SMILES	B2AR arrestin	TSHR antag	D3 ag	D3 antag
COc1ccc2oc(=O)c(-c3cn4c(n3)sc3cc(F)ccc34)cc2c1	.	.	-1.0	.
CCCOCc1cc(CN2CCN(c3cccc(Cl)c3)CC2)c(O)c2ncccc12	.	.	-15.9	.
c1ccc(Oc2cccc(OCCCCN3CCCC3)c2)cc1	8.3%	9.0	-15.1	-17.7
Cc1ccc(C(C)C)c(OCCN2CCc3ccccc3C2)c1	-0.3%	0.6	-33.5	-67.0*
COc1cc(/C=C2\CCCc3c2nc2ccccc2c3C(=O)O)cc(OC)c1O	2.4%	-1.8	-3.2	3.2
Cc1c(C(=O)Nc2ccc(F)c(F)c2)oc2ccc(S(=O)(=O)N3CCC4(CC3)OCCO4)cc12	.	.	30.6*	.
Cn1c(=O)[nH]c(=O)c2c1nc(Br)n2CCOc1ccccc1	-0.2%	-1.0	3.8	-53.5*
OC(c1ccc(Cl)cc1Cl)C(Cc1cccnc1)n1cncn1 (centres undefined)	-0.2%	24.3	1.2	-75.3*
Cn1ccnc1Sc1cc(NCCCO)c([N+](=O)[O-])c2nonc12	0.1%	-28.3	-19.8	-112.0*
CN1CCN(C(=O)/C(=C\c2ccccc2)c2ccccc2)CC1	-0.1%	12.6	2.5	-54.6*
O=C(NCc1ccc(F)cc1)c1ccc2c(c1)N(Cc1c(F)cccc1Cl)C(=O)CS2	.	.	-1.2	.
